# Target: TGFB1I1
# Test: pooled miR-30 sensor sort-seq; sequence = guide strand
# Details: shRNA
# Further: reference of the scale not given here.
row,Sequence,sensor-assay potency score (higher = more potent)
1,TTTATTGCAGGAGCCACAGAGG,-1.1
2,TTGTCTGTGTGCAATCCACTTT,0.0751
3,TTGTGGAGCTCACCACCGGTGG,-1.9
4,TTAAGTTCCTGAAGCAACCGAT,-0.211
5,TGAGACATGATTTCATCTGTGA,0.918
6,TCTTTTCTTATCTTCAGACTGG,-0.149
7,TAAGTTCCTGAAGCAACCGATC,-1.43
8,TCATCTGTGATGTTGAACTGAG,-0.542
9,TTTTCTTATCTTCAGACTGGTC,-0.967
10,TTTGTGGAGCTCACCACCGGTG,-1.15

# Target: THNSL1
# Test: as above
# Details: shRNA
row,Sequence,sensor-assay potency score (higher = more potent)
1,TTGCTCATTACCAACATCCTGT,0.41
2,TATACTAGAAAAACATTTCTGT,0.647
3,TATGACACAACAACCTAGTTTC,-0.543
4,TTCTTTAATCTTTAAAGCCTGC,-0.791
5,TATAGGTGGAGTTAATAGCTGC,-0.591
6,TTTGAGAATATCTATTGACGGT,-0.0842
7,TATAATTGCAACTTGGTGGGAT,0.997
8,TATCCTTTGCTTATCATTCTTA,0.234
9,TTTGTCTCCAACAAGAGAGTGG,-0.0448
10,TTGAGAATATCTATTGACGGTG,-0.169
11,TATCTGTGCTCTTTCTACGTAG,-0.49
12,ATCTAGTAGAGGTACATCCAGG,-1.3

# Target: THOC7
# Test: as above
# Details: shRNA
row,Sequence,sensor-assay potency score (higher = more potent)
1,TATGCTACATTCTATTTCCTTG,-0.777
2,TAATTCTCCGATCATCTCCAGC,-0.503
3,TAAGAAGAACATGAAACTGTTT,-0.283
4,TTTGCTTGAAGAATTTGCTTTT,-0.209
5,TTTTGCTTGAAGAATTTGCTTT,-0.308
6,TTTAATGAAACTCTTCACTAGC,0.0596
7,TTTCCGTCTCAATTCCAGCTTA,-0.243
8,TTCGTATTCGTTTTGCTTGAAG,-0.51
9,TAATGTGTGAAAGATGCTCTAA,0.0139
10,TTCCTGAGCTTCTTCTACCTCT,-0.111
11,TTTTCGTATTCGTTTTGCTTGA,-0.919

# Target: TIMM44
# Test: as above
# Details: shRNA
row,Sequence,sensor-assay potency score (higher = more potent)
1,TTCGTCATACTTCATCTTCATC,-1.59
2,ATCACTTTTACTGACTTCGTGA,0.235
3,TTGTTTGACATTATCTAGCAAG,-0.93
4,ATCTTCATCTCGAAGAACCGGT,-0.094
5,TTGACATTATCTAGCAAGCCGG,-1.12
6,TGACATTATCTAGCAAGCCGGA,-1.13
7,TAAGTAGCTTCATAGCACCAGT,-0.441
